Compounds without any hit were thinned out: in the full panel of roughly 83,000, 20% have a hit.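 The endpoint reported here, percent growth, reads 100 for growth as untreated, 0 for no net growth and -100 for all cells dead.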 Active and inactive are the calls of the source. How the source made its calls: active means growth percent below 10; inactive means the rest.

This assay deals with HL-60(TB) leukemia. Nature of the assay: NCI-60 one-dose screen, 48 h (100 = growth as untreated, 0 = no growth, -100 = all killed). Conditions: 10 µM unless noted.
Take `COc1ccc2[nH]cc(-c3nc(-c4c[nH]c5c(Cl)nccc45)cs3)c2c1`: the growth was 36% (inactive). To `Cc1nc2sc(C(=O)Nc3cccc(Cl)c3C)c(N)c2cc1C(C)O` (stereo not given) belongs -18.7% (active); to `Cc1nc2c(=O)nc3s/c(=C\c4ccco4)c(=O)n3c2nc1C`, 98% (inactive).

Regarding `CC1=C(C(=O)/C=C/c2ccc(N(C)C)cc2)C(c2ccccc2)NC(=S)N1` (stereo not given), the growth was 99.4% (inactive). `CC12O[C@H](C[C@@H](OC(=O)c3ccccc3)[C@H]1O)n1c3ccccc3c3c4c(c5c6ccccc6n2c5c31)C(=O)NC4=O`: the growth is 96.9% (inactive). Next, `CCN(CC)CCOc1nc2c3ccc(Cl)cc3nn2c2ccccc12`: 19.5% (inactive); `COc1cccc(Sc2ccc([N+](=O)[O-])c3no[n+]([O-])c23)c1`: 2.91% (active); `CC(=O)OCCCCCNc1ccccc1`: 76.3% (inactive).

In the case of `CCCCC#Cc1c(/C=C(\CCCC)SCC)n(C)c(=O)[nH]c1=O`, the growth is 92.8% (inactive).

For `CCC(C)C1NC(=O)C(CCCCN)NC(=O)C(CCCCN)NC(=O)C(CC(C)C)NC(=O)C(CCCCN)NC(=O)C(C(C)CC)NC(=O)C(C(C)C)NC(=O)C(C(C)CC)NC(=O)C(CCCCN)NC(=O)C(CCCCN)NC(=O)C(C)NC(=O)C(CCCCN)NC(=O)C(CC(C)C)NC1=O` (stereo not given), the growth was -35.2% (active).

`Cn1cc(C(=O)c2nc(-c3c[nH]c4ccc(Br)cc34)no2)c2cc(F)ccc21`: the growth is 94.7% (inactive).

With `Cc1ccc(S(=O)(=O)Nc2c(Br)cc(Br)cc2C(N)=O)cc1`, the growth was 83% (inactive). For `N#C/C(C(=O)c1ccccc1)=C1/C(=O)Nc2ccccc21`, the growth was 106% (inactive). Next, `CCC1S/C(=N\N=C(/C)c2cccs2)N(c2ccccc2)C1=O` (stereo not given): 59.2% (inactive); `COc1ccc(Nc2ccc3ccccc3c2)cc1`: 91.3% (inactive); `COc1cc(N=Nc2cc(S(=O)(=O)O)cc3cc(S(=O)(=O)O)cc(O)c23)c(C)cc1N=Nc1c(S(=O)(=O)O)cc2cc(Nc3ccccc3)ccc2c1O`: 93.6% (inactive). As for `CC/C(Cc1ccccc1)=C(\c1ccc(OCCN2CCCC2)cc1)c1ccc(OC(C)=O)cc1`, the growth was 71.3% (inactive). Next, `O=c1[nH]c(CN2CCN(c3ccccc3F)CC2)nc2sc3c(c12)CCC3`: 116% (inactive); `O=C(O)C(=O)O`: 151% (inactive). Next, `Cc1ccc(Nc2c(C(N)=O)cnc3ccc(S(=O)(=O)Nc4cc(C)on4)cc23)cc1`: 113% (inactive). To `O=C1c2cccc3cccc(c23)C(=O)N1CCCCN1CCN(CCCCOc2ccc(-c3nc4ccc(N5CCOCC5)cc4[nH]3)cc2)CC1` belongs 92.6% (inactive).

For the molecule `CSC1=N/C(=C\c2cccc(OCc3ccc(Cl)cc3)c2)C(=O)N1`, the growth is 77.8% (inactive). To `COc1cc(Cl)cc(-c2nn(-c3cccc(NC(=O)c4ccc(N5CCOCC5)c(C(F)(F)F)c4)c3)cc2-c2ccncc2)c1` belongs 2.73% (active); to `O=C(Nc1ccc(Cl)c(Cl)c1)OCc1ccco1`, 32.1% (inactive). Take `CCOC(=O)n1ccn(C)c1=S`: the growth was 101% (inactive).

The values are drawn from PubChem BioAssay (NCI).
